Assay results taken from the OligoGym collection.

The sequences below were run against SLC30A1 (assay: pooled miR-30 sensor sort-seq; sequence = guide strand). Details: shRNA.
Also: reference of the scale not given here.

Sequence	sensor-assay potency score (higher = more potent)
TACACTAGCAAATTCAGGCTGA	0.702
TTAAGTAATGGATAGGTTGTGT	-0.332
TTCTTCTCTAGATTGTTACTAA	-0.537
TTCACTTGTACTTCCACTGTAT	0.732
TTTGTTTAGGAACAGTTTGTAG	-1.09
TTTTCAGCTTTAGTCCTCCTGG	-0.574
TAGTGTCCCACAACATTGCTTC	0.199
TAGATTGTTACTAAGTTCTAAA	-0.976
TAATCTCTATCACAACAGCAGG	-1.43
TTGATTTAGAGCCTACACTAGC	-0.669
TTTACTACTACAATCACTGAAC	-0.0512
TTAATCTCTATCACAACAGCAG	0.193

Each sequence was assayed against SLC34A1 in the same assay as above. Details: shRNA.

Sequence	sensor-assay potency score (higher = more potent)
TTGATGAGCACCACGAAGGCCA	-0.0356
TCTCAATGCTGATCACACCAAG	-0.785
TGGACCACGAAGGTCATGCTGG	-0.818
TAGAGGACGGCAAACCAGCGGT	-0.623
